Pf growth 48h: inhibits P. falciparum growth in the first generation, 48 h; P. falciparum luciferase growth in erythrocytes, 48 h; Potency, µM (top dose mostly 28.7 µM), for the others: top-dose activity change, negative = inhibition, hits mostly inhibitors; AID 504832; 5.9% of 310,000 active; note: % is set by controls: 0 for no effect and ±100 for the full control effect
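Here the parasites carry a stable luciferase gene and grow inside erythrocytes in Albumax-based RPMI medium with compound for one erythrocytic cycle. Activity is scored as loss of luminescent signal.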
AmpC no deterg: inhibitors of E. coli AmpC beta-lactamase without detergent; Potency, µM (series often up to 57.1 µM), for the others: at the highest dose activity change, negative = inhibition, hits mostly inhibitors; AID 485341; AmpC nitrocefin hydrolysis, absorbance 480 nm, 0.0001% Triton; 0.52% of 330,000 active;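 note: plate controls were no compound for no effect and no enzyme for full effect; nearly all actives have a fitted effect of over 20% in size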
Target sequence (P00811 whole entry, looked up): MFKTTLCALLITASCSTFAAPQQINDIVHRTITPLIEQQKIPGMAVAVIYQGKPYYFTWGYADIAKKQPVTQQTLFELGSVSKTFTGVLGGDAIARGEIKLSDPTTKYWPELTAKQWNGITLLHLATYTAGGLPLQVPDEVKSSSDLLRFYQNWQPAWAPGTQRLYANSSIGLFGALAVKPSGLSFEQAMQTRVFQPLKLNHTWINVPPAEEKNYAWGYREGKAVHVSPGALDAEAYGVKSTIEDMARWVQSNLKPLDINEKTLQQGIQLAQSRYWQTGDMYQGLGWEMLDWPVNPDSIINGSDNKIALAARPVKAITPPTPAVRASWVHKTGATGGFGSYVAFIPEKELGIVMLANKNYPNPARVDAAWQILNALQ
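AmpC (5.3 nM in the dispensed reagent) in 20 mM phosphate pH 7.0 with 0.01% (detergent screen) or 0.0001% Triton X-100 was preincubated with compounds for 15 min at room temperature. Nitrocefin was then added from an 800 uM solution, and hydrolysis was followed at 480 nm.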
AmpC inh detg: inhibitors of E. coli AmpC beta-lactamase with detergent | P00811 | AmpC hydrolysis of nitrocefin, absorbance 480 nm, 0.01% Triton | Potency, µM (highest dose often 114 µM), without a hit: at the highest dose activity change, negative = inhibition, hits mostly inhibitors | 0.041% of 370,000 active | AID 485294;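 note: 0% = no-compound wells and -100% = no-enzyme wells; nearly all actives have a fitted effect of over 25% in size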
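AmpC (5.3 nM in the dispensed reagent) in 20 mM phosphate pH 7.0 with 0.01% (detergent screen) or 0.0001% Triton X-100 was preincubated with compounds for 15 min at room temperature. Nitrocefin was then added from an 800 uM solution, and hydrolysis was followed at 480 nm.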
Sm TGR inh: blocks Schistosoma mansoni thioredoxin glutathione reductase | purified TGR, DTNB reduction, TNB absorbance 405 nm | Q962Y6 | 3% of 360,000 active | Potency, µM (titrated, usually from 114 µM), inactives show at the top dose activity change, negative = inhibition, hits mostly inhibitors | AID 485364; note: % is set by controls: 0 for no effect and ±100 for the full control effect; nearly all actives have a fitted effect of over 60% in size
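TGR 20 nM + NADPH 100 uM (dispensed conc.), cpd preinc 15 min RT; start with NADPH (500 uM addition) then DTNB (15 mM addition). Kinetic TNB absorbance, 405 nm filter. Four-parameter Hill fit across titration.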
SARS PLP yeast: blocks SARS-CoV papain-like protease in a yeast assay; 0.19% of 330,000 active; Potency, µM (doses to about 32.9 µM), inactives show top-dose activity, positive = growth rescue, most hits filed as activators; S. cerevisiae expressing SARS-CoV PLpro, growth rescue; calls by dose curve; note: 0% is about no effect; nearly all actives have a fitted effect of over 55% in size
Pf growth 96h: P. falciparum growth inhibition at 96 hour, primary screen for plastid delayed-death inhibitors; P. falciparum luciferase reporter growth, 96 h; Potency, µM (top dose mostly 28.7 µM), for inactives: top-dose activity change, negative = inhibition, hits mostly inhibitors; 6.9% of 320,000 active; note: % is set by controls: 0 for no effect and ±100 for the full control effect
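Two parasite generations (96 h, 37 C, 5% CO2) of compound exposure in infected erythrocytes (0.05% parasitemia, 2% hematocrit). Luciferase-reporter P. falciparum; decreased luminescence indicates inhibited growth, aimed at apicoplast-acting delayed death.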
An asterisk follows results filed as active; [ ] = dose if it differs, or a comment. Only some compounds are listed: those with a hit (about 12% of all), similar ones and a draw of the others. Unless noted, calls come from the whole dose curve; as a rule, active = well fitted curve in the direction sought with a large enough effect; inconclusive = small, poorly fitted or top-dose-only effect, or another doubt; inactive = no such curve, though single readings can be large; an effect the other way counts as inactive or inconclusive. Potency is the fitted concentration of half-maximal effect.

C#CCSc1nnc(-c2ccc(C)cc2)o1 was read as Pf growth 48h inactive, AmpC no deterg -12%, AmpC inh detg inconclusive, Sm TGR inh 2%, SARS PLP yeast -11% and Pf growth 96h 1.2µM*.
CCNc1nc2c(c(=O)n(C)c(=O)n2C)n1Cc1ccc(Cl)cc1 was read as Pf growth 48h -7%, AmpC no deterg 27%, AmpC inh detg inconclusive, Sm TGR inh -19%, SARS PLP yeast 3% and Pf growth 96h inconclusive.
`CCc1cc(Cn2nc(-c3ccccc3)cc2C(=O)NCc2cccs2)on1` gave Pf growth 48h 15µM*, AmpC no deterg -14%, AmpC inh detg -5%, Sm TGR inh -5%, SARS PLP yeast 1% and Pf growth 96h 5.9µM*.
Cc1nn(-c2ccccc2)c(C)c1C(=O)OCC(N)=O was read as Pf growth 48h -1%, AmpC no deterg -2%[11.4 µM], AmpC inh detg inconclusive, Sm TGR inh 0%, SARS PLP yeast 2% and Pf growth 96h 8%.
`COc1ccc(N2C(=O)/C(=C/C=C/c3ccccc3[N+](=O)[O-])C(=O)NC2=S)cc1` gave Pf growth 48h -15%, AmpC no deterg -59%, AmpC inh detg -9%, Sm TGR inh 45µM*, SARS PLP yeast 5% and Pf growth 96h 41%.
Screening COc1ccc(OC)c(-n2c(-c3ccc(O)cc3O)n[nH]c2=S)c1 returned Pf growth 48h inconclusive, AmpC no deterg -20%, AmpC inh detg -6%, Sm TGR inh -3%, SARS PLP yeast -1% and Pf growth 96h 0.013µM*.
Screening COc1ccc(CNS(=O)(=O)c2c(C)[nH]c(C)c2C(=O)N2CCCCC2)cc1 returned Pf growth 48h -1%, AmpC no deterg -7%, AmpC inh detg -10%, Sm TGR inh -19%, SARS PLP yeast 1% and Pf growth 96h 14%.
Screening COc1ccc(S(=O)(=O)N2CCOCC2)cc1NC(=O)CCCOc1ccc(Cl)cc1C returned Pf growth 48h inconclusive, AmpC no deterg 45%, AmpC inh detg 4%, Sm TGR inh -14%, SARS PLP yeast 1% and Pf growth 96h inconclusive.
For CSc1nnc(NC(=O)c2nc(S(=O)(=O)Cc3ccccc3)ncc2Cl)s1 the results were Pf growth 48h -7%, AmpC no deterg -18%, AmpC inh detg 0%, Sm TGR inh 13µM*, SARS PLP yeast 1% and Pf growth 96h -25%.
CCN(CC)C(C(=O)Nc1ccc(C(C)C)cc1)c1ccc2c(c1)OCO2 (centres undefined) was read as Pf growth 48h 8.3µM*, AmpC no deterg 61%, AmpC inh detg -7%, Sm TGR inh -26%, SARS PLP yeast 6% and Pf growth 96h 107%.
Screening O=C(O)c1ccc(S(=O)(=O)N[C@H](Cc2ccc([N+](=O)[O-])cc2)C(=O)O)cc1 returned Pf growth 48h 2%, AmpC no deterg -14%, AmpC inh detg -11%, Sm TGR inh 2%, SARS PLP yeast 2.2µM* and Pf growth 96h 8%.
`S=C1NC(C23CC4CC(CC(C4)C2)C3)=CC(c2ccc3c(c2)OCO3)N1` (centres undefined) gave Pf growth 48h 4.1µM*, AmpC no deterg -32%, AmpC inh detg -1%, Sm TGR inh -17%, SARS PLP yeast 4% and Pf growth 96h inconclusive.
O=C1C=C(c2ccc(Cl)cc2)OC2(CCCC2)O1 was read as Pf growth 48h inconclusive, AmpC no deterg -16%, AmpC inh detg inconclusive, Sm TGR inh -21%, SARS PLP yeast -1% and Pf growth 96h 13µM*.
COC(=O)c1c(-c2ccsc2)sc2ccc(-c3cc(OC)c(OC)c(OC)c3)cc12 was read as AmpC no deterg 41% and SARS PLP yeast -9%.
COCCNC(=S)N/N=C/c1ccc(-c2ccc([N+](=O)[O-])cc2)o1 was read as Pf growth 48h 1%, AmpC no deterg -29%, AmpC inh detg 4%, Sm TGR inh inconclusive, SARS PLP yeast -1% and Pf growth 96h inconclusive.
Screening Cc1ccccc1CC1(CO)CCCN(C(=O)c2ccccc2Cl)C1 (centres undefined) returned Pf growth 48h -3%, AmpC no deterg 57%, AmpC inh detg -12%, Sm TGR inh 6%[57.1 µM], SARS PLP yeast -2% and Pf growth 96h 9.3µM*.
Screening COc1ccc(-c2cc(=O)oc3cc(OCc4nn[nH]n4)ccc23)cc1 returned Pf growth 48h 37%, AmpC no deterg -21%, AmpC inh detg inconclusive, Sm TGR inh 1%, SARS PLP yeast 2% and Pf growth 96h 4.7µM*.
For CCOc1cccc2sc(NC(=O)c3ccc(S(=O)(=O)N4CCCCC4)cc3)nc12 the results were AmpC inh detg -5% and Sm TGR inh 5%.
Screening Nc1ccccc1C(=O)/C=C/c1ccc2c(c1)OCO2 returned Pf growth 48h 221%, AmpC no deterg 7%, AmpC inh detg 1%, Sm TGR inh 3%, SARS PLP yeast -36% and Pf growth 96h 73%.
`CCOC(=O)c1ccccc1NC(=O)Cn1cc(C(=O)c2cccc(OC)c2)c(=O)c2ccc(C)nc21` gave AmpC inh detg 2% and Sm TGR inh 7%.
Screening COc1ccc(S(=O)(=O)Nc2c(NC3CCCCC3)c3ccccc3oc2=O)cc1Cl returned Pf growth 48h 16%, AmpC no deterg -26%, AmpC inh detg inconclusive, Sm TGR inh -3%, SARS PLP yeast 4% and Pf growth 96h -25%.
For COc1cc(NC(=O)Cn2c(=O)n(-c3ccccc3)c(=O)c3c4c(sc32)CCCC4)cc(OC)c1 the results were AmpC inh detg 18% and Sm TGR inh 2%.
`Cc1ccc(-c2nc(CS(=O)CC(=O)NC3CC3)c(C)o2)cc1` (centres undefined) gave Pf growth 48h 7%, AmpC no deterg -8%, AmpC inh detg -3%, Sm TGR inh inconclusive, SARS PLP yeast 2% and Pf growth 96h inconclusive.
`CC(C)[N+](C)(C)CC(O)COc1cccc2ccccc12` (centres undefined) gave Pf growth 48h 6µM* and Pf growth 96h 24%.
NC(=O)CC(NC(=O)c1ccc(Br)cc1)c1ccc(NC2CCCCCC2)c([N+](=O)[O-])c1 (centres undefined) was read as Pf growth 48h 3%, AmpC no deterg -38%, AmpC inh detg -12%, Sm TGR inh 1%, SARS PLP yeast -10% and Pf growth 96h 10%.
Cc1ccc(C(=O)N/N=C\c2ccc(Br)o2)o1 was read as Pf growth 48h inconclusive, AmpC no deterg -13%, AmpC inh detg 1%, Sm TGR inh 4%, SARS PLP yeast -9% and Pf growth 96h -15%.

Compound activity: PubChem, National Center for Advancing Translational Sciences (NCATS)
